# Shown are actives, neighbours in structure and some others; about 0.71% of the full set was active somewhere.
# IDE cell activ – IDE (human) activation, cell-based. activation, % at 5.96 µM. 0.073% of 340,000 active. AID 493087. HEK cells, FAbeta-B cleavage, fluorescence polarization; 0% vehicle, 100% cell-free pure enzyme wells;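 active = activation above the mean of all tested compounds plus 3 SD, set per screening campaign, cut at about 17% in these data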
# IDE cell inh – inhibitors of human insulin-degrading enzyme in cells; HEK cells, FAbetaB cleavage, fluorescence polarization; inhibition, % at 5.59 µM; 0.41% of 320,000 active; AID 434962;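 active = percent inhibition above the average of all tested compounds plus 3 SD, set per screening campaign, cut at about 16% in these data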;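 also: IDE supplied by intact live HEK cells; FP after avidin binding of uncleaved biotin substrate so inhibition keeps polarization high; 0% = DMSO wells and 100% = 60 µM reference IDE inhibitor Ii1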
# Cardiac RTF inh – cardiac RTF calcium desensitization. P19429+P45379. IANBD-labeled cardiac RTF, Ca2+ fluorescence. inhibition, % at 7.15 µM. 0.12% of 340,000 active. AID 493244;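 active = inhibition above the mean inhibition of all tested compounds plus 3 SD, cut at about 17% in these data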;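 also: assay run at fixed EC70 calcium of 1.6 mM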
# RTF Ca sens act – increases calcium sensitivity of human cardiac regulated thin filaments; IANBD-labeled TnC RTF fluorescence at EC20 calcium; 0% EC20 calcium, 100% full calcium; activation, % at 7.2 µM; AID 493008; 0.24% of 340,000 active; P19429+P45379;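 active = activation above the mean over all tested compounds plus 3 SD, cut at about 30% in these data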;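 also: rise in fluorescence read as greater calcium sensitivity of cardiac thin filaments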
# IDE inh confirm – confirmation of human insulin-degrading enzyme inhibitors in cells; shares compounds with IDE cell inh; 51% of 1,200 active; inhibition, % at 5.59 µM; HEK cells, FAbetaB cleavage, fluorescence polarization;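 active = mean inhibition across triplicate wells above the cutoff set by the earlier primary insulin-degrading enzyme screen, cut at about 16% in these data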;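 also: 0% = DMSO wells and 100% = 60 µM reference IDE inhibitor Ii1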
# HEK cytotox – HEK cell cytotoxicity, counter-screen for IDE inhibitors; 28% of 1,200 active; shares compounds with IDE cell inh; inhibition, % at 5.59 µM; HEK293 cytotoxicity, ATP luminescence; in the data active = inhibition above about 22%;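 also: 0% = vehicle wells and 100% = reference cytotoxic drug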
# The depositor's hits bear a star; x = no result given.
SMILES,IDE cell activ,IDE cell inh,Cardiac RTF inh,RTF Ca sens act,IDE inh confirm,HEK cytotox
CCOc1ccccc1C1C(C#N)=C(N)SC(N)=C1C#N,-7,3,-56,30*,x,x
COc1ccc(S(=O)(=O)N2CCN(CC(=O)Nc3sccc3C(N)=O)CC2)cc1OC,0,-2,1,-1,x,x
CC1=CC(C)(C)Nc2ccc(OC(=O)CN3C(=O)c4ccccc4C3=O)cc21,-3,19*,-4,4,41*,123*
Cc1c(OC(C)C(=O)NCc2ccncc2)ccc2c3c(c(=O)oc12)CCCC3 (configuration not stated),-38,19*,3,0,17*,18
O=C(Nc1ccccc1)N1CCN(c2nc3ccccc3s2)CC1,-19,18*,-6,-2,4,30*
CCN(CC)c1ccc(/C=C(\C#N)C(N)=O)cc1,-2,x,-3,7,x,x
COc1ccc(-n2c(O)c(/C=N/Nc3nc(C)cc(C)n3)c3ccccc3c2=O)cc1OC,0,-4,0,2,x,x
Cc1cccc(N(C)S(=O)(=O)c2c[nH]c3ccc([N+](=O)[O-])cc23)c1,1,9,-5,1,x,x
Cc1ccc(O)c(N=Cc2cc(Cc3ccccc3)cc([N+](=O)[O-])c2O)c1,-2,x,11,-11,x,x
CC(=O)Oc1ccc(Cl)cc1/C=C/c1cc(OC(C)=O)c2ccccc2n1,x,37*,x,x,89*,19
CCC1C(=O)N=C(SCC(=O)Nc2ccc(C)cc2)N(c2ccccc2)C1=O (configuration not stated),2,-7,-23,-3,x,x
CCCOC(=O)C1=C(C)NC2=C(C(=O)C(C(=O)OC)C(C)C2)C1c1ccc(N(CC)CC)cc1 (configuration not stated),1,4,4,0,x,x
CCOC(=O)/C(=C\C=C1/Sc2ccccc2N1CC)C(C)=O,-103,123*,-206,245*,156*,23*
Cc1n[nH]c(C)c1N1C(=O)c2cccc3c(N4CCCCCC4)ccc(c23)C1=O,-67,122*,-391,317*,26*,10
Cn1cc(/C=C/c2cc[n+](C)cc2)c2cc(Cl)ccc21,-12,38*,-178,206*,62*,81*
Cc1ccc(OCCSc2nnc(-c3ccncc3)n2C)cc1,-39,36*,-12,-4,12,8
COc1ccc(CCN(Cc2ccccn2)C(=S)Nc2ccc(C)cc2)cc1OC,0,3,-6,1,x,x
CCCN1C(=O)/C(=C2/C=Cc3ccccc3N2CC)SC1=S,6,2,10,-1,x,x
COc1ccccc1C=NN=C1c2ccccc2-c2ccccc21,-1,x,-2,-3,x,x
Cc1c(C)c2c(c(C)c1O)CCC(C)(C(=O)O)O2 (configuration not stated),1,0,8,3,x,x
O=C(CN(C(=O)c1ccccc1)N1C(=O)CCC1=O)c1cccs1,-1,4,4,0,x,x
COc1ccccc1OC(=O)CCN1c2ccccc2Sc2ccccc21,0,3,-19,0,x,x
CN(C)c1ccc(/C=C(\C#N)C(=O)c2ccccc2)cc1,-98,28*,-106,80*,96*,18
COc1cccc(/C=N/Nc2ncnc3c2[nH]c2ccc(C)cc23)c1OC,-45,63*,-5,4,59*,14
CCN(CC)c1ccc(/C=C(\C#N)C(=O)c2ccc(Br)cc2)cc1,-176,68*,-488,559*,51*,21
SMILES,IDE cell activ,IDE cell inh,Cardiac RTF inh,RTF Ca sens act,IDE inh confirm,HEK cytotox
COc1cc(/C=C2/SC(=S)N(c3c(C)n(C)n(-c4ccccc4)c3=O)C2=O)ccc1O,-34,18*,-2,5,46*,11
CCOc1ccc(C(=O)NCC(=O)NCC(c2cccs2)N2CCOCC2)cc1 (configuration not stated),1,0,-10,0,x,x
Cc1ccc(Cl)cc1N1CCN(C(=O)c2ccc3nc[nH]c3c2)CC1,-19,19*,-7,-3,3,14
O=C(Nc1cccc(-n2cnnn2)c1)c1cccs1,7,4,5,-2,x,x
N#C/C(=C\c1ccc(O)c(O)c1)C(=O)Nc1ccccc1,-43,26*,2,3,50*,10
CN(C)c1ccc(/C=C(/NC(=O)c2ccccc2)C(=O)NCCN2CCOCC2)cc1,-1,17*,-6,8,10,6
COC(C(=O)Nc1ccnn1C1CCN(Cc2ccc(Cl)s2)CC1)c1ccccc1 (configuration not stated),1,5,-13,-1,x,x
CC(C)(CC(=O)O)CC(=O)N1CCN(c2nc3ccc(Cl)cc3s2)CC1,-30,16*,7,2,2,14
Cc1cc(/C=C2\SC(=S)N(C)C2=O)c(C)n1-c1ccccc1O,-47,27*,-44,44*,29*,47*
Cc1cc(C)n(Cc2ccc(C(=O)O)cc2)n1,3,7,0,-1,x,x
CC1(C)NC(=O)N(Cc2cc(=O)n3ccsc3n2)C1=O,4,-3,5,2,x,x
CCCCN1C2CCCC1CC(NC(=O)c1cccc(Cl)c1)C2 (configuration not stated),-3,6,-1,2,x,x
N#CC1=C(N)SC(N)=C(C#N)C1c1ccc(C(F)(F)F)cc1,x,5,x,x,x,x
COc1ccc(CNC(=O)COC(=O)c2ccc(F)c(S(=O)(=O)N3CCOCC3)c2)cc1,-3,17*,-6,-1,1,7
COc1ccc(NC(=O)CSc2nc(O)cc(=O)n2-c2ccccc2OC)cc1,8,2,-6,-1,x,x
C[C@]12c3[nH]c4ccccc4c3CCN1C(=O)C(CC(=O)NCCCn1ccnc1)C[C@@H]2C(=O)N1CCOCC1 (some centres not stated),2,-2,4,6,x,x
O=C1CSC(=S)N1CC1CCCO1 (configuration not stated),-9,18*,-2,8,14,11
CCOc1ccc(C2C(C#N)=C(N)SC(N)=C2C#N)cc1OC,x,20*,x,x,x,x
CN1CCN(/N=C/c2ccc(N(c3ccccc3)c3ccccc3)cc2)CC1,-1,-3,6,-5,x,x
Cc1cccc(C(=O)Nc2ccnc(-c3cccnc3)n2)c1,-26,44*,7,-1,31*,12
COc1ccc(S(=O)(=O)N(CC(=O)O)c2ccccn2)cc1,3,-1,-21,-3,x,x
CCC(=O)/C=C1/Sc2ccccc2N1CC,-3,0,-3,-1,x,x
CC(/C=C/c1ccc(N(C)C)cc1)=N\N=C1\NC(=O)CC(C(=O)Nc2ccccc2)S1 (configuration not stated),1,10,-4,7,x,x
Cc1cccc(NC(=O)CSc2ncnc3sc(C)c(C)c23)n1,-3,x,-8,-5,x,x
COC(=O)C1CCN(C(=O)c2cc(OC)c(OC)c(OC)c2)CC1,-2,5,-16,5,x,x
COc1ccc(N2CCN(c3nc4c(c(=O)n(C)c(=O)n4C)n3Cc3ccccc3)CC2)cc1,-3,20*,-8,-5,5,20
